Menin-MLL TR inh: menin-MLL binding inhibition, Texas Red mutant peptide; AID 1768; 0.23% of 270,000 active; O00255; Menin + Texas Red MLL mutant peptide, fluorescence polarization; Potency, µM (highest dose often 61.6 µM), without a hit: top-dose FP activity change, negative = inhibition, usual class: inhibitors; active = well fitted inhibition curve with a large enough effect in the polarisation, with a control signal flat, not every such curve was filed as active; inconclusive = small, poorly fitted or top-dose-only effect, or effect the other way, or a change in a side signal; inactive = no such curve, though single readings can be large or run the other way; the % refers to the polarisation; note: potency is the fitted concentration of half-maximal effect; % of control where 0% means no effect
Target sequence (O00255 whole entry, looked up): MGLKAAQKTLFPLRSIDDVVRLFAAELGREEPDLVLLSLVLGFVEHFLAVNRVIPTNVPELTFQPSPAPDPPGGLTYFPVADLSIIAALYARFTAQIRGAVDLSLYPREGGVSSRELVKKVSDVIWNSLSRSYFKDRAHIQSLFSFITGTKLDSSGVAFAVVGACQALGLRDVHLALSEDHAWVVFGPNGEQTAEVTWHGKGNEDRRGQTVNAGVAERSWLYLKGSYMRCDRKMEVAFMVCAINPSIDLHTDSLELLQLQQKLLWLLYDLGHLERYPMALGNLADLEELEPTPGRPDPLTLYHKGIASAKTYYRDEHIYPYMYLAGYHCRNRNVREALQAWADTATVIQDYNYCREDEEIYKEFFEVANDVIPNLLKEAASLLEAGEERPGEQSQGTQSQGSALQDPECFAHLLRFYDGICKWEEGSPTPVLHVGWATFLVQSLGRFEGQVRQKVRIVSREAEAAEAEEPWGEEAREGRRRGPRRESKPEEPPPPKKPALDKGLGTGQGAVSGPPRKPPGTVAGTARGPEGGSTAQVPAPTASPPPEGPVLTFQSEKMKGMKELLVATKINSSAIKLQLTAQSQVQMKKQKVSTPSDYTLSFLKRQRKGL
Menin-MLL FL inh: menin-MLL binding inhibition, fluorescein peptide. Fluorescence polarization, fluorescein-MLL peptide displacement from menin. AID 1766. 290,000 tested, under 10 active. FP activity change, % at 61.4 µM; active = well fitted curve in the direction sought with a large enough effect in the polarisation, not every such curve was filed as active; inconclusive = small, poorly fitted or top-dose-only effect, or effect the other way, or a change in a side signal; inactive = no such curve, though single readings can be large or run the other way; the % refers to the polarisation; note: % of control where 0% means no effect
CXXC DNA block: blocks binding of human MLL CXXC domain to DNA | Q03164 | MLL-CXXC / FITC-HOXA9 DNA fluorescence polarization | Potency, µM (highest dose often 115 µM), without a hit: at the highest dose activity change, negative = inhibition, most hits filed as inhibitors | 0.037% of 290,000 active | AID 2662; active = well fitted inhibition curve with a large enough effect in the polarisation, with a control signal flat, not every such curve was filed as active; inconclusive = small, poorly fitted or top-dose-only effect, or effect the other way, or a change in a side signal; inactive = no such curve, though single readings can be large or run the other way; the % refers to the polarisation; note: potency is the fitted concentration of half-maximal effect
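Steps: dispense CXXC domain solution (7 uM) → pin compounds or unlabeled HOX-A9 DNA control → 5 min ambient → add FLSN-HOX-A9 solution (50 nM) → spin → 30 min ambient → fluorescence polarization. Tris pH 7.5/NaCl/DTT/BSA buffer.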
CtBP-E1A inh: CtBP/E1A binding inhibition | AlphaScreen GST-E1A/His-CtBP binding, 1536-well; active compounds read low | activity change, % (concentration not given with the values) | 0.49% of 340,000 active | AID 651724; note: % is set by controls: 0 for no effect and ±100 for the full control effect
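In 5 uL wells, 23 nL compound meets equimolar GST-E1A and His-CtBP (5X stock 125 nM each) for 2 h, 37 °C. Beads (5X, 50 ug/mL) then 1 h, 37 °C, dark.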
GLS inhibitor: blocks human kidney-isoform glutaminase activity; Potency, µM (doses to about 45.5 µM), for inactives: at the top dose activity change, negative = inhibition, hits mostly inhibitors; 0.21% of 410,000 active; O94925; GLS enzymatic activity, qHTS titration; active = well fitted inhibition curve with a large enough effect; inconclusive = small, poorly fitted or top-dose-only effect, or another doubt; inactive = no such curve, though single readings can be large or run the other way; note: potency is the fitted concentration of half-maximal effect; % is set by controls: 0 for no effect and ±100 for the full control effect
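Two-point fluorescence kinetic (t0, 30 min RT) for hKGA; glutamate detected via glutamate oxidase–HRP–Amplex Red. Substrate: 1 mM L-glutamine solution; buffer 45 mM KH2PO4, pH 8.2.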
Six1-Eya2 inh: inhibitors of human Six1/Eya2 interaction. Q15475+O00167. AlphaScreen GST-Six1/His-Eya2 binding, biochemical; active compounds read low. activity change, % (no concentration beside the values). 0.56% of 360,000 active. AID 651725; note: % is set by controls: 0 for no effect and ±100 for the full control effect
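AlphaScreen with GST-Six1 and His-Eya2 (5X mix: 250 nM and 500 nM), glutathione donor and nickel acceptor beads; buffer 50 mM Tris pH 8.0, 300 mM NaCl, 1 mM TCEP; 1 h at 37 C in the dark.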
Starred values were filed as active, the others as inactive; ? = inconclusive; / = no result shown; [ ] = remark or other dose. Most compounds without a hit are left out; they make up all but 0.83% or so of the library. Cut-off read from the data, not from the text of the source, unless noted: active = activity change below about -65%; inconclusive = mostly about -30% to -63%; inactive = weaker than that.

SMILES | Menin-MLL TR inh | Menin-MLL FL inh | CXXC DNA block | CtBP-E1A inh | GLS inhibitor | Six1-Eya2 inh
COc1cc(/C=N\NC(=O)c2ccc(Cn3nc([N+](=O)[O-])c(Cl)c3C)o2)ccc1O | 9% | 0 | ? | -84* | 7% | -83*
COc1ccc(N2CCN(Cc3cc4c(cc3O)CCC4)CC2)cc1 | / | -3 | 5% | -65* | 29% | ?
COc1ccc(CNC(=O)CCCN2C(=O)CSc3c2c(C)nn3-c2ccccc2)c(OC)c1 | / | / | / | / | -9% | /
NS(=O)(=O)c1ccc(NC(=O)c2c(F)cccc2Cl)cc1 | / | 2 | -2% | 5 | -2% | 2
Cc1cc(C)nc(Nc2nc(C(N)c3ccccc3)cs2)n1 (centres undefined) | / | / | / | -67* | 5% | -69*
CCOc1ccc(NC(=O)CC(NCc2ccccn2)C(=O)O)cc1 (centres undefined) | 2% | 2 | 7% | -92* | 0% | -90*
CNc1cccc2c1C(=O)c1ccccc1C2=O | -22% | -26 | -25% | -3 | 13% | -87*
O=C1NC(c2ccc(Br)cc2)Nc2sc3c(c21)CCC3 (centres undefined) | -22% | ? | 18% | 5 | -5% | -9
COc1cc(/C=C2/C(=O)NN(c3ccc(Cl)cc3)C2=O)cc(Br)c1O | ? | ? | ? | 3 | -17% | 2
Cc1csc(NC(=O)CSc2nnc(C)s2)n1 | 2% | 2 | 1% | 1 | 0% | -3
C=CC[N+]1([C@H]2C[C@H]3[C@@H]4CC[C@H]5C[C@H](OC(C)=O)[C@@H](N6CCCCC6)C[C@]5(C)[C@H]4CC[C@]3(C)[C@H]2OC(=O)CC)CCCCC1 | / | / | / | / | 0% | /
COc1ccc(C2=Nn3c(nnc3-c3ccco3)SC2)cc1OC | ? | 4 | 1% | -87* | 9% | -71*
C(=N\Nc1nc2ccccc2[nH]1)/c1c[nH]c2ccccc12 | ? | 4 | -3% | ? | 13µM* | -23
O=S(=O)(O)OCC1OC(OC2(COS(=O)(=O)O)OC(COS(=O)(=O)O)C(OS(=O)(=O)O)C2OS(=O)(=O)O)C(OS(=O)(=O)O)C(OS(=O)(=O)O)C1OS(=O)(=O)O (centres undefined) | / | / | / | / | -9% | /
CCCCC(=O)NC(c1ccccc1Cl)c1ccc2cccnc2c1O (centres undefined) | 27% | -2 | -22% | ? | 1% | -67*
CCOc1ccc(CNCc2c(C(=O)O)n(Cc3ccccc3F)c3cc(OC)ccc23)cc1 | / | / | / | / | -2% | /
O=C1CN(C(=O)c2ccc(S(=O)(=O)N3CCCCC3)cc2)C(c2ccc(F)cc2)c2cc(Cl)ccc2N1 (centres undefined) | / | / | / | / | 5% | /
Cc1nc(Nc2ncc(C(=O)Nc3c(C)cccc3Cl)s2)cc(N2CCN(CCO)CC2)n1 | 29% | 7 | 6% | / | 47% | /
Cc1cccc(NC(=S)c2nc3ccccc3s2)c1 | ? | 1 | -1% | -81* | 5% | -75*
COc1ccc(CC(=O)Oc2ccc(F)cc2)cc1 | 4% | 0 | 25% | 22 | -2% | 28
S=c1[nH]nc(-c2cc(-c3ccccc3)n[nH]2)n1/N=C/C=C/c1ccco1 | / | 17 | -1% | -12 | 4µM* | ?
O=C(N/N=C(\Cc1ncc[nH]1)c1ccccc1)c1ccccc1 | 8% | 2 | 9% | / | / | /
O=C(c1ccc(=O)oc1)N1CCCc2ccccc21 | 26% | ? | 10% | -3 | 16µM* | ?
CCc1ccc(NC(=O)N(Cc2c[nH]c3ccccc23)C2CCCCCC2)cc1 | / | / | / | / | -1% | /
Cc1nnc2sc(SCC(=O)Nc3ccc(Cl)cc3)nn2c1=O | 8% | 3 | 0% | -88* | 4% | ?
SMILES | Menin-MLL TR inh | Menin-MLL FL inh | CXXC DNA block | CtBP-E1A inh | GLS inhibitor | Six1-Eya2 inh
Cc1ccccc1C(=O)Nc1ccc(OCc2cc(=O)n3ccccc3n2)cc1 | / | / | / | / | -11% | /
CC(=O)[C@@]1(O)CC[C@H]2[C@@H]3C=C(Cl)C4=CC(=O)CC[C@]4(C)[C@H]3CC[C@@]21C | / | / | / | / | 6% | /
O=C(Nc1ccc(F)cc1)c1nc[nH]c1C(=O)Nc1ccccc1[N+](=O)[O-] | -6% | 1 | 1% | 4 | 3% | -1
CC(=O)NCCc1nc2ccccc2[nH]1 | 2% | -1 | 0% | 7 | -5% | 0
Cc1cc(/C=C(/C#N)c2nc3ccccc3[nH]2)c(C)n1-c1cc(C(=O)O)cc(C(=O)O)c1 | ? | ? | -6% | -66* | 18µM* | -69*
O=C(Cc1ccc(F)cc1)Oc1ccc(C(=S)N2CCCC2)cc1 | -1% | 5 | 107% | -1 | 23% | -71*
CCc1c2c(nc3ccc(OC(=O)N4CCC(N5CCCCC5)CC4)cc13)-c1cc3c(c(=O)n1C2)COC(=O)C3(O)CC (centres undefined) | -15% | 1 | / | / | / | /
O=C(CCC(=O)Nc1ccc(Br)cc1)N/N=C/c1cc([N+](=O)[O-])ccc1O | ? | 0 | 12% | -15 | -4% | -3
Cc1cc(C)cc(-n2nnnc2SCC(=O)Nc2nc(-c3ccc(Cl)cc3)cs2)c1 | 28µM* | 6 | -4% | -13 | 3% | -4
O=C(N/N=C/c1cc(Cl)cc([N+](=O)[O-])c1O)c1cccc(S(=O)(=O)N2CCOCC2)c1 | / | / | / | -87* | 11% | -91*
CCNC(=S)NNC(=O)c1ccccc1Cl | 11% | 10 | -19% | 9 | 25% | 10
CCC(C)c1c(N)n(S(=O)(=O)c2ccc(C)cc2)oc1=O (centres undefined) | / | / | / | ? | 2% | -77*
Cc1ccccc1/C=N/NC(=O)Cn1cnc([N+](=O)[O-])n1 | -1% | 3 | 15% | 1 | -7% | 0

Screening data as filed in PubChem BioAssay.
